The nature of assay [1]: NCI Yeast Anticancer Drug Screen. Data for the rad50 strain (AID 155).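 Note: 0% = growth of vehicle-only cultures of the same strain.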 The conditions noted are these: S. cerevisiae rad50 strain growth inhibition; at 50.0 µM; active compounds read high. An outline of the steps: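 Compounds were tested on a yeast strain with an engineered DNA damage repair alteration; the reported value is growth inhibition normalised to vehicle treatment.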

Assay [2] is described as follows: NCI Yeast Anticancer Drug Screen. Data for the mec2-1 strain (AID 157). Particulars: S. cerevisiae mec2-1 strain, at 50.0 µM, active compounds read high. An outline of the steps: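 Compounds were applied to mec2-1 yeast cells. Their growth was then compared with that of vehicle-treated cultures to give growth inhibition.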
The nature of assay [3]: NCI Yeast Anticancer Drug Screen. Data for the sgs1 mgt1 strain (AID 161).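 Note: 0% = growth of cultures given vehicle only.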 Particulars: S. cerevisiae sgs1 mgt1 strain, at 50.0 µM, active compounds read high. An outline of the steps: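 Yeast cells carrying a defined DNA-repair defect were exposed to test compounds. Growth inhibition was measured relative to vehicle-treated controls.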
A short description of assay [4]: NCI Yeast Anticancer Drug Screen. Data for the cln2 rad14 strain (AID 165).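 Note: 0% = growth equal to vehicle treated cultures.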 The conditions noted are these: S. cerevisiae cln2 rad14 strain, at 50.0 µM, active compounds read high. The method in brief:
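Strain: cln2 rad14 yeast, altered in cell cycle control and DNA damage repair. Read-out: growth inhibition vs vehicle.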

Assay [5] in a line: NCI Yeast Anticancer Drug Screen. Data for the bub3 strain (AID 167). Particulars: S. cerevisiae bub3 mutant strain, at 50.0 µM, active compounds read high. An outline of the steps: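 Growth of a checkpoint-deficient yeast mutant is measured after compound exposure. Values represent inhibition relative to vehicle.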
Assay [6] in a line: NCI Yeast Anticancer Drug Screen. Data for the mlh1 rad18 strain (AID 175). Particulars: S. cerevisiae mlh1 rad18 strain growth inhibition; at 50.0 µM; active compounds read high. An outline of the steps: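 A repair-deficient yeast strain is exposed to test compound, and growth is scored relative to vehicle-treated controls.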

Compounds without any hit were thinned out: in the full panel of roughly 79,000, 15% have a hit. Values without a mark were called inactive. The source made the active and inactive calls. Cut-off read from the data, not from the text of the source: active = growth inhibition above about 70%; inactive = the rest.

In the case of `C#CCCOC(=O)c1ccccc1OC(C)=O`, the growth inhibition is -0.8% in assay [1]; -9.55% in assay [2]; -2.3% in assay [3]; 11.5% in assay [4]; 7.15% in assay [5]; 5.15% in assay [6].

`Cc1ccc(S(=O)(=O)N2c3ccccc3[C@H]3CCC=C[C@H]32)cc1`: the growth inhibition in assay [1] is -13.2%; in assay [2], 17.8%; in assay [3] it was -19.4%; in assay [4] it was -20.6%; in assay [5] it was 30.6%; in assay [6], -15.4%.

Regarding `CCCCC1OCCOC1C1COCCO1` (stereo not drawn), the growth inhibition was -7.25% in assay [1]; -21.9% in assay [2]; -10.8% in assay [3]; -6% in assay [4]; 2.55% in assay [5]; 6.7% in assay [6].

On to `Cc1ccc(S(=O)(=O)Oc2c(Cl)cc(Cl)cc2Cl)cc1`, for which the growth inhibition in assay [1] is -2.4%; in assay [2] it was 9.35%; in assay [3], 26.4%; in assay [4], -19.1%; in assay [5], 24.8%; in assay [6], 29.8%.

In the case of `Nc1nc(O)cc(=O)[nH]1`, the growth inhibition in assay [1] is 3.35%; in assay [2], -1.95%; in assay [3], -0.65%; in assay [4], -8.5%; in assay [5], 2.35%; in assay [6] it was -3.25%.

With `O=C1NC(=O)[C@H]2C[C@H]3C(=O)NC(=O)[C@H]3[C@@H]12`, the growth inhibition in assay [1] was -0.7%; in assay [2] it was 2.75%; in assay [3] it was -6.9%; in assay [4], -11.3%; in assay [5] it was 3.8%; in assay [6], 7.15%.

In the case of `O=C1ON(c2ccccc2)C(c2cccc(Cl)c2)N1c1ccccc1` (stereo not drawn), the growth inhibition in assay [1] is 14.1%; in assay [2], -2.85%; in assay [3] it was -3.95%; in assay [4], 3.25%; in assay [5], 9.25%; in assay [6] it was -16.1%.

For `Nc1ccc(-c2nc3ccccc3[nH]2)cc1`, the growth inhibition is -2.55% in assay [1]; 17.8% in assay [2]; 3.1% in assay [3]; 9% in assay [4]; 18.9% in assay [5]; -0.8% in assay [6].

Consider `c1ccc(Cc2nnc(Cc3ccccc3)nn2)cc1`, for which the growth inhibition was 10.8% in assay [1]; 8.35% in assay [2]; 2.7% in assay [3]; 7.25% in assay [4]; 21.4% in assay [5]; 7% in assay [6].

Consider `CCC(O)(c1ccc(O)cc1)C(O)(CC)c1ccc(O)cc1` (stereo not drawn), for which the growth inhibition in assay [1] was 1.4%; in assay [2] it was -12.8%; in assay [3] it was -0.2%; in assay [4], 5.55%; in assay [5] it was 17.4%; in assay [6], -14.4%.

For `C=C1CCCC2OC(OC)CCC12` (stereo not drawn), the growth inhibition in assay [1] was -23.4%; in assay [2], -10.8%; in assay [3] it was -6.5%; in assay [4], 0.75%; in assay [5], -21.9%; in assay [6] it was -10.6%.

Turning to `CN(N=O)C(=O)NCc1ccc(Cl)cc1`, the growth inhibition in assay [1] is -0.1%; in assay [2], 15.8%; in assay [3], 17.6%; in assay [4], 12.4%; in assay [5], 8.05%; in assay [6], 1.15%.

`COc1ccc(/C=C2/CSC/C(=C/c3ccc(OC)c(OC)c3)C2=O)cc1OC`: the growth inhibition was -16.2% in assay [1]; 11.7% in assay [2]; 6.8% in assay [3]; -40.8% in assay [4]; 10.2% in assay [5]; -1.35% in assay [6].

Take `CC(O)C(NC(=O)c1cnc(OCc2ccccc2)nc1N)C(=O)O` (stereo not drawn): the growth inhibition in assay [1] was 3.65%; in assay [2] it was -15.7%; in assay [3] it was -11%; in assay [4] it was 0.85%; in assay [5], -9.8%; in assay [6], -3.35%.

Take `O=[N+]([O-])c1ccc(-c2ccccc2)c([N+](=O)[O-])c1`: the growth inhibition in assay [1] is -3.05%; in assay [2], 0.35%; in assay [3] it was -29.8%; in assay [4], -31.9%; in assay [5], 1.5%; in assay [6], 17.6%.

On to `O=C(NC1CCCCC1)C1C(=O)C(=O)N(C2CCCCC2)C1=O` (stereo not drawn), for which the growth inhibition was -14.5% in assay [1]; -1.35% in assay [2]; -13.9% in assay [3]; -8.65% in assay [4]; -5.8% in assay [5]; -28.2% in assay [6].

Turning to `O=S1OC(c2ccccc2)(c2ccccc2)C(c2ccccc2)(c2ccccc2)O1`, the growth inhibition in assay [1] is -29.9%; in assay [2], -16.6%; in assay [3], 2.2%; in assay [4] it was 11.6%; in assay [5] it was -13.2%; in assay [6] it was -17.4%.

As to `COc1cccc(CN(CC(=O)O)S(=O)(=O)c2ccc(C)cc2)c1`, the growth inhibition in assay [1] is -6.2%; in assay [2], 11.3%; in assay [3] it was -1%; in assay [4], -46.6%; in assay [5], -23.6%; in assay [6], 6.85%.

As to `CCC(C)C(=O)c1c(O)c(C/C=C(\C)CCC=C(C)C)c(O)c2c(C(O)CC)cc(=O)oc12` (stereo not drawn), the growth inhibition in assay [1] is 21.8%; in assay [2] it was 15.8%; in assay [3], 14.7%; in assay [4], 18.1%; in assay [5], 20.1%; in assay [6], 42.9%.

Consider `CNc1c2c(nc3ccccc13)CCCC2`, for which the growth inhibition in assay [1] was 1.95%; in assay [2], -10.3%; in assay [3], -10.1%; in assay [4] it was -44.4%; in assay [5], 15.1%; in assay [6], -19.2%.

As to `CCOC(=O)Cn1c(=O)c2nc(SC)sc2n(-c2ccccc2)c1=O`, the growth inhibition in assay [1] was -19.9%; in assay [2], 10.8%; in assay [3], -37.1%; in assay [4], 6.9%; in assay [5] it was -1.45%; in assay [6] it was 9.4%.

Take `O=C(NNc1ccccc1)NNc1ccccc1`: the growth inhibition in assay [1] is 32.8%; in assay [2], 21.4%; in assay [3], 45.3%; in assay [4], 46.3%; in assay [5], 20.8%; in assay [6], 29.8%.

For `CN(C)Cc1cc(C(C)(C)C)cc(CN(C)C)c1O`, the growth inhibition was -4% in assay [1]; -6.2% in assay [2]; -13% in assay [3]; -20.1% in assay [4]; -36.4% in assay [5]; -0.05% in assay [6].

For `CC1(C)NN=C([N+](=O)[O-])C1c1ccccc1` (stereo not drawn), the growth inhibition is 5.95% in assay [1]; 10.7% in assay [2]; 7.2% in assay [3]; -14.4% in assay [4]; -11% in assay [5]; 6.65% in assay [6].

For `O=C(Cl)C1C2C=CC(C2)C1C(=O)Cl` (stereo not drawn), the growth inhibition is 3.1% in assay [1]; -20.4% in assay [2]; -2.35% in assay [3]; -9.15% in assay [4]; 15.6% in assay [5]; 2.55% in assay [6].

`O=C1NC(c2ccc(Cl)cc2)(c2ccc(Cl)cc2)C(=O)N1Cl`: the growth inhibition was -4.8% in assay [1]; -1.6% in assay [2]; 8.05% in assay [3]; 16.9% in assay [4]; 11.6% in assay [5]; -16.4% in assay [6].

On to `Cc1cc(C)c2cnnn2n1`, for which the growth inhibition in assay [1] is 10.1%; in assay [2] it was -14.1%; in assay [3], 0.6%; in assay [4], 15.4%; in assay [5] it was -21.1%; in assay [6] it was -2.75%.

On to `C=C1CC[C@@H]2C(C)(C)CCC[C@@]2(C)[C@@H]1Cc1cc(O)ccc1O`, for which the growth inhibition in assay [1] was 86.8% (active); in assay [2], 88.6% (active); in assay [3], 87% (active); in assay [4] it was 87.2% (active); in assay [5], 87.9% (active); in assay [6], 87.5% (active).

On to `N#CCCN(Cc1ccccc1)C(=S)Nc1cccc(C(F)(F)F)c1`, for which the growth inhibition was 75.8% (active) in assay [1]; 53% in assay [2]; 85.2% (active) in assay [3]; 81.5% (active) in assay [4]; 70.1% (active) in assay [5]; 78% (active) in assay [6].

As to `CC(=O)O[C@]12CCCCCCC1C1(O)C(O)CCC[C@H]12` (stereo partly drawn), the growth inhibition in assay [1] is -23.6%; in assay [2], -1.95%; in assay [3], -53.2%; in assay [4], -8.95%; in assay [5], -22.2%; in assay [6], -36.6%.

On to `Cc1ccc(N2C(=O)/C(=C/c3ccc(N(CCC#N)CCC#N)cc3)N=C2COc2ccc(Cl)cc2Cl)cc1`, for which the growth inhibition is -0.2% in assay [1]; -26.9% in assay [2]; -7.25% in assay [3]; -17.8% in assay [4]; -36.1% in assay [5]; -25.9% in assay [6].

Consider `c1ccc(-c2ccccc2NC2=NCCO2)cc1`, for which the growth inhibition was 6.55% in assay [1]; -2.8% in assay [2]; 2.2% in assay [3]; -25.1% in assay [4]; 11.4% in assay [5]; 5.7% in assay [6].

As for `O=C1OC(=O)c2c1cccc2[N+](=O)[O-]`, the growth inhibition in assay [1] was -7.55%; in assay [2] it was 0%; in assay [3] it was -2.6%; in assay [4] it was -14.4%; in assay [5], -5.2%; in assay [6], 2.7%.

`COC(=O)NS(=O)(=O)CC(=O)c1ccccc1`: the growth inhibition was 10.2% in assay [1]; -0.3% in assay [2]; -1.55% in assay [3]; 8.9% in assay [4]; 1.3% in assay [5]; 9.9% in assay [6].

Take `O=C(O)/C=C\C(=O)Nc1ccc2c(c1)-c1ccccc1C2`: the growth inhibition in assay [1] is -6.95%; in assay [2], -16.4%; in assay [3] it was -14.6%; in assay [4] it was -22.4%; in assay [5], -28.1%; in assay [6], 2.15%.

For `COc1ccc(N2C(=O)C3CC(c4ccc(Br)cc4)c4c([nH]c5ccccc45)C3C2=O)cc1` (stereo not drawn), the growth inhibition in assay [1] is 1.7%; in assay [2], -14.4%; in assay [3], 5.55%; in assay [4], -51.8%; in assay [5], 2.9%; in assay [6], -4.95%.

In the case of `CN1C(=O)OC2C3NC(=O)OC3C(O)C(O)C21` (stereo not drawn), the growth inhibition in assay [1] was -7.85%; in assay [2], -12.3%; in assay [3] it was -6.3%; in assay [4], -1.15%; in assay [5], -6.15%; in assay [6], -8.95%.

On to `C=C(C)C(=O)OC1C/C(CO)=C\C(O)C/C(C)=C/C2OC(=O)C(=C)C21` (stereo not drawn), for which the growth inhibition in assay [1] was 55%; in assay [2], 31.1%; in assay [3], 33.7%; in assay [4], 48%; in assay [5] it was 41.5%; in assay [6], -46.7%.

The values above are taken from PubChem BioAssay (NCI).
